Bioassay records: PubChem BioAssay, Sanford-Burnham Center for Chemical Genomics
Rows were chosen to be rich in hits. Some 31% of all compounds tested hit in one or more screens of this group.
CYP2C19 inh = inhibitors of human CYP2C19. P33261. AID 778. 21% of 96,000 active. inhibition, % at 5 µM. CYP2C19 Supersomes, luciferin-H EGE luminescence, 30 min;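 active means CYP2C19 inhibition above a set limit at 5 µM in the primary screen, cut at about 50% in these data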
Target sequence (P33261 whole entry, looked up): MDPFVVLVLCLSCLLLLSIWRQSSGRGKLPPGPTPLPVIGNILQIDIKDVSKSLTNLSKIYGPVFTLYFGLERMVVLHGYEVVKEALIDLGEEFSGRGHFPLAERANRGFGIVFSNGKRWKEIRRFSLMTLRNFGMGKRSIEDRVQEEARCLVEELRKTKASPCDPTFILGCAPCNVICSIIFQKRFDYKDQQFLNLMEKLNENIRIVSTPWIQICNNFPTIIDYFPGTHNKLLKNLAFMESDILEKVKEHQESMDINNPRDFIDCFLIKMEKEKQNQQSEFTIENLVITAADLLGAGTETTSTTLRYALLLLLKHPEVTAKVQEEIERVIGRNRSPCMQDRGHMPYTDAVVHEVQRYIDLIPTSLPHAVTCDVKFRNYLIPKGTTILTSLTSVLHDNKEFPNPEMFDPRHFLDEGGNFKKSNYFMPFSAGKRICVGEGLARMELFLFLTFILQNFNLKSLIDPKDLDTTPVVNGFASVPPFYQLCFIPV
CYP2C9 activ = increases human cytochrome P450 2C9 activity; recombinant CYP2C9, luciferin-H conversion, luminescence; stronger effect = higher value; factor 1 = untreated enzyme, 0 = blocked; activation factor at 5 µM; 1.4% of 96,000 active;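 active means activation factor of 2 or more for CYP2C9 at a 5 µM dose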
PLAP act = human PLAP activation; P05187; purified PLAP enzyme, luminescent substrate read-out; stronger effect = higher value; activation fold at 20 µM; 1.2% of 96,000 active; in the data active means activation fold above about 2
CYP2C9 inh = human CYP2C9 inhibition | P11712 | CYP2C9 Supersomes, luciferin-H conversion, luminescence | inhibition, % at 5 µM | 20% of 96,000 active | AID 777;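 active means blocking of liver enzyme CYP2C9 beyond about 50% at 5 µM, limit read from the data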
CYP2C19 activ = activators of human cytochrome P450 2C19; AID 1025; activation factor at 5 µM; recombinant CYP2C19, luciferin-H EGE luminescence; stronger effect = higher value; 0 = fully inhibited enzyme, 1 = untreated enzyme; 96,000 tested, under 10 active; P33261;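 active means activation factor of at least 2 at 5 µM in the primary screen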
Each line names hits and unclear results; the compound was inactive in the other large screens.

COc1ccc(/C(C)=C2\SC(=S)N(CCC(=O)O)C2=O)cc1	none
CC(=O)c1c(C)[nH]c(C(=O)CSc2nc3ccccc3c(=O)n2CCCN2CCOCC2)c1C	CYP2C19 inh 69, CYP2C9 inh 66
COc1cccc(C(=O)N2CCN(Cc3ccccn3)CC2)c1OC	none
CC(C)(C)c1ccc(CSc2nnc(-c3ccccn3)n2Cc2ccco2)cc1	CYP2C19 inh 73, CYP2C9 inh 93
CC(C)c1ccc(NC(=O)C(c2ccccc2)N2CCC3(CC2)OCCO3)cc1 (centres undefined)	none
COc1ccc(-c2cn(/N=C/c3ccc(Cl)cc3Cl)c(N)n2)cc1	CYP2C19 inh 74.5, CYP2C9 inh 71.5
Cn1c(=O)c2[nH]c(CNCc3ccccc3Cl)nc2n(C)c1=O	PLAP act 2.9
COc1cc(-c2noc(CCCC(=O)NCc3ccccc3)n2)cc(OC)c1OC	none
CN(C)/C=N/C(=S)Nc1ccc(Br)cc1F	CYP2C19 inh 59
Cc1ccc(C)n1-c1ccc(C(=O)O)cc1	CYP2C9 inh 56
Cc1ccc(OCc2nc(-c3ccc(-n4cccc4)cc3)no2)cc1C	none
CCN(CC)S(=O)(=O)c1ccc2nc(NC(=O)c3cccs3)sc2c1	CYP2C9 inh 62.0
CCn1c(C)nc2cc(-c3nc4n(n3)Cc3ccccc3-4)ccc21	CYP2C19 inh 84
O=C(CCC1COc2ccccc2O1)NCc1ccco1 (centres undefined)	none
CCn1cc(C(=O)NCCCN2CCC(C)CC2)c(=O)c2cc(S(=O)(=O)N3CCCC3)ccc21	none
Nc1nc(SCC(=O)N2N=C3/C(=C/c4ccco4)CCCC3C2c2ccco2)n[nH]1 (centres undefined)	CYP2C19 inh 51, PLAP act 2.1
COc1ccc2c(c1)c1ncn(Cc3ccco3)c(=O)c1n2C	CYP2C19 inh 75, CYP2C9 inh 72
Nc1cc(=O)[nH]c(SCC(=O)NCC2CCCO2)n1 (centres undefined)	none
CCN(CC)S(=O)(=O)c1ccc(NC(=O)Cn2c(=O)sc3ccccc32)cc1	CYP2C9 inh 70.4
CN(CCc1ccccn1)Cc1ccc(Cl)cc1Cl	CYP2C19 inh 68
O=C(O)C1CCCCC1C(=O)NCCc1ccncc1 (centres undefined)	CYP2C9 inh 67
COc1ccc(CNC(=O)C2CCCN2S(=O)(=O)c2ccc(C)cc2)cc1 (centres undefined)	CYP2C19 inh 80
Cc1ccc(S(=O)(=O)NC2=NCN(CCN3CCOCC3)CN2)cc1	none
Cc1nn2cc(-c3ccc(Cl)cc3)nc2s1	none
CCc1ccc(OCCNC(=O)c2cccs2)cc1	CYP2C9 inh 74
N#C/C(=C/c1ccc(N2CCOCC2)c([N+](=O)[O-])c1)C(N)=O	none
O=C(Cc1ccc(Cl)cc1)Nc1ccc(-c2nnc(-c3ccco3)o2)cc1	CYP2C19 inh 55, CYP2C9 inh 76
CCOC(=O)N1CCC(N(CCOC)C(=O)Nc2ccc(Cl)cc2)CC1	none
COc1ccccc1CO/N=C/c1cccn1-c1nccc(N(C)C)c1C#N	CYP2C19 inh 99, CYP2C9 inh 91
CCOc1ccccc1OCCCC(=O)Nc1ccc(OC)nc1	none
COc1ccc2c(c1)[nH]c1c(=O)n(Cc3ccco3)cnc12	none
CCOc1ccc(Cl)cc1S(=O)(=O)N1CCN(c2ccc(C)c(C)c2)CC1	CYP2C19 inh 100, CYP2C9 inh 60
Cc1ccc(N2C(=O)Nc3ccc(Br)cc3C2(O)C(=O)NCCCN(C)C)cc1C (centres undefined)	none
COc1ccc(C(=S)N2CCCC2)cc1OC	none
CCCCSCCCNC(=O)Nc1cccc(OC)c1	CYP2C19 inh 80.5, CYP2C9 inh 72.6
COc1ccc(C)cc1S(=O)(=O)N(CC(=O)N1CCOCC1)Cc1ccccc1	CYP2C19 inh 66
COc1ccc(OC)c(CCNC(=O)CC2Oc3ccc(C)cc3NC2=O)c1 (centres undefined)	none
CCN(CC)C(=O)C1CCN(S(=O)(=O)c2cccc3nonc23)CC1	CYP2C19 inh 65
O=C1C2C3C=CC(C3)C2C(=O)N1Cc1ccccc1 (centres undefined)	CYP2C19 inh 84
COC(=O)c1cc2sccc2n1Cc1ccc(C)cc1	none
COc1ccccc1C1NC(=O)CS1 (centres undefined)	none
O=S(=O)(NCC(c1cccnc1)N1CCN(c2ccccc2)CC1)c1cccs1 (centres undefined)	CYP2C19 inh 92, CYP2C9 inh 71
CCCN(CCC)C(=S)NC(=O)c1ccc(-c2ccccc2)cc1	none
NC(=O)c1cc(-c2ccccc2)sc1NC(=O)Cc1ccc(S(=O)(=O)N2CCOCC2)s1	CYP2C9 inh 52
